Data: PubChem BioAssay (NCI)
Where “and” joins values, the source holds several entries; their conditions need not be identical. Equal values may be shown once. Compounds without any hit were thinned out: in the full panel of roughly 83,000, 20% have a hit.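 Cells were grown in 96-well plates and exposed to the test compound at a single concentration for 48 hours; results are reported as percent growth, with values below 10 considered active.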 Calls of active or inactive are those of the source.

The compounds below were run on MCF7 breast (assay: NCI-60 one-dose screen, 48 h (100 = growth as untreated, 0 = no growth, -100 = all killed)). Settings: 10 µM unless noted.

Row | SMILES | growth
1 | NC1=NN(c2ccccc2)C2(c3ccncc3C(=O)O)C1C(N)=NN2c1ccccc1 (centres undefined) | 69.3% [100 µM] (inactive) and 90.4% [100 µM] (inactive)
2 | ClC(Cl)(Cl)C1CCOC1n1nnc2ccccc21 (centres undefined) | 68.3% [100 µM] (inactive) and 0.0175% [100 µM] (active)
3 | C[C@]12CC[C@@H]3c4cc(Br)c(O)c(Br)c4CC[C@H]3[C@@H]1CC(Br)C2=O (some centres undefined) | -71.4% [100 µM] (active) and -70.2% [100 µM] (active)
4 | CN(C)CCNc1ccc(NCC[N+](C)(C)Cc2ccc([N+](=O)[O-])cc2)c2c1C(=O)c1c(O)ccc(O)c1C2=O | 24.2% [100 µM] (inactive) and -30.3% [100 µM] (active)
5 | C/C(Cl)=N/OC(=O)Nc1ccc(S(N)(=O)=O)c(C)c1 | -72.4% [100 µM] (active) and -89.8% [100 µM] (active)
6 | N#Cc1sc2nc(/C=C3/C=CC=CC3=O)c(O)n2c1N | 30.3% [100 µM] (inactive) and 3.44% [100 µM] (active)
7 | COc1cc([N+](=O)[O-])c(OC)c2c(Nc3ccc(S(=O)(=O)O)c4cc(S(=O)(=O)O)cc(S(=O)(=O)O)c34)cc(C)nc12 | -88.5% [100 µM] (active) and -100% [100 µM] (active)
8 | N#Cc1cnn2c1n[n+]([O-])c1ccc(Cl)cc12 | 9.63% [100 µM] (active) and -99.2% [100 µM] (active)
9 | N#Cc1c(SCc2ccccc2)nc(-c2ccccc2)[nH]c1=S | 3.22% [100 µM] (active) and -27% [100 µM] (active)
